# Measured values reported in PubChem BioAssay (Tox21).
# Results filed as inconclusive are left out. A call without a number means that no potency is given here. The source made the active and inactive calls. Unless noted, the call rests on the fitted dose curve; in most records, active means well fitted curve in the direction sought with a large enough effect in the repeat runs; inconclusive means weak or mixed curves; inactive means no such curve, though single readings can be large; an effect the other way counts as inactive or inconclusive.
# How the values were obtained:
# [1] = qHTS assay to identify small molecule agonists of the sonic hedgehog signaling (Shh) pathway (AID 1259368; calls by dose curve;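 further: NIH/3T3-derived 3T3Gli1-Luc cells carrying a stable Gli1-driven firefly luciferase reporter; series mostly up to about 92 µM; nearly all actives have a fitted effect of over 15% in size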)
# Outline: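 Luminescent signal was taken as a measure of Gli1-controlled luciferase expression in stably transfected NIH/3T3-derived cells that had been treated for 24 hr with compounds delivered in DMSO.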
# [2] = qHTS assay to identify small molecule agonists of the androgen receptor (AR) signaling pathway in the presence of an antagonist - cell viability counter screen (AID 1259379); further: nearly all actives have a fitted effect of over 25% in size; further: potency means the concentration at half of the fitted maximal effect
# Outline: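 In MDA-kb2 cells (human breast carcinoma, MMTV-luciferase), compounds at 15 concentrations plus 3.0uM nilutamide; 16 hr, 37C, 0% CO2; CellTiter-Fluor fluorescence read for viability.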
# [3] = qHTS assay to identify small molecule agonists of the estrogen receptor beta (ER-beta) signaling pathway - cell viability counter screen (AID 1259380); further: nearly all actives have a fitted effect of over 30% in size; further: potency means the concentration at half of the fitted maximal effect
# Outline: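 Viability of ER-beta-UAS-bla HEK293T cells was determined by CellTiter-Glo luminescence following 16 hr treatment with test compounds at 37C.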
# [4] = qHTS assay to identify small molecule antagonists of the estrogen receptor beta (ER-beta) signaling pathway - cell viability counter screen (AID 1259382); further: series mostly up to about 92 µM; nearly all actives have a fitted effect of over 55% in size
# Outline: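 Tox21 10K library tested in qHTS format on ER-beta-bla HEK293T cells stimulated with 1nM E2; 16 hr treatment at 37C. Same-well CellTiter-Glo luminescence served as the cell viability measure.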
# [5] = target: Estrogen receptor (Homo sapiens) (UniProt P03372); assay: qHTS assay to identify small molecule agonists of the estrogen receptor alpha (ER-alpha) signaling pathway in the presence of an antagonist (AID 1259383; calls by dose curve; further: top concentration of the series differs between compounds; nearly all actives have a fitted effect of over 15% in size)
# Sequence of Estrogen receptor (Homo sapiens) (P03372 whole entry, looked up): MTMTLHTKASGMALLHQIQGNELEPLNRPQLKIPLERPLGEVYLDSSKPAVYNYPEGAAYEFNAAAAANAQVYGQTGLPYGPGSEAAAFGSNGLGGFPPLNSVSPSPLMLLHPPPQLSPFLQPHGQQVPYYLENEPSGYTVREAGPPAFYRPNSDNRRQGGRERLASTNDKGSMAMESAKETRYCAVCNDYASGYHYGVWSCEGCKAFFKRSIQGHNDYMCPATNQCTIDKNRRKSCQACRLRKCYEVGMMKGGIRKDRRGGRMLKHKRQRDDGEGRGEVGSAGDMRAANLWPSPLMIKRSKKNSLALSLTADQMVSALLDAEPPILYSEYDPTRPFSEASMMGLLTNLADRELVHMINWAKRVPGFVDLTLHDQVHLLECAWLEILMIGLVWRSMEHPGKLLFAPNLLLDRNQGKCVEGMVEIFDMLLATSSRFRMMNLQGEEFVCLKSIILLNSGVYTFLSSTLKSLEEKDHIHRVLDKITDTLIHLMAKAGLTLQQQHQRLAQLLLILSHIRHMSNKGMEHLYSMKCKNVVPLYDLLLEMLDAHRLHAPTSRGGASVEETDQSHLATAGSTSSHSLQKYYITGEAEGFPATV
# Outline: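 In VM7Luc4E2 cells, 4,000 per well, compounds at 15 concentrations were co-incubated 22hr at 37C with 10.0nM final ICI-182,780. Luminescence from the stably transfected 4×ERE-luciferase reporter was recorded 30min after ONE-Glo addition.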
# [6] = qHTS assay to identify small molecule agonists of the estrogen receptor alpha (ER-alpha) signaling pathway in the presence of an antagonist - cell viability counter screen (AID 1259386);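 further: series mostly up to about 92 µM; cells exposed to compounds for 22 h at 37 °C before the viability read; nearly all actives have a fitted effect of over 30% in size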
# Outline: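 Fluorescent CellTiter-Fluor viability signal from VM7Luc4E2 cells, with the reagent added during the final hour of a 22hr compound exposure at 37C in the presence of 10.0nM ICI-182,780.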
# [7] = target: Progesterone receptor (Homo sapiens) (UniProt P06401); assay: qHTS assay to identify small molecule agonists of the progesterone receptor (PR) signaling pathway (AID 1346784; calls by dose curve; further: nearly all actives have a fitted effect of over 30% in size)
# Sequence of Progesterone receptor (Homo sapiens) (P06401 whole entry, looked up): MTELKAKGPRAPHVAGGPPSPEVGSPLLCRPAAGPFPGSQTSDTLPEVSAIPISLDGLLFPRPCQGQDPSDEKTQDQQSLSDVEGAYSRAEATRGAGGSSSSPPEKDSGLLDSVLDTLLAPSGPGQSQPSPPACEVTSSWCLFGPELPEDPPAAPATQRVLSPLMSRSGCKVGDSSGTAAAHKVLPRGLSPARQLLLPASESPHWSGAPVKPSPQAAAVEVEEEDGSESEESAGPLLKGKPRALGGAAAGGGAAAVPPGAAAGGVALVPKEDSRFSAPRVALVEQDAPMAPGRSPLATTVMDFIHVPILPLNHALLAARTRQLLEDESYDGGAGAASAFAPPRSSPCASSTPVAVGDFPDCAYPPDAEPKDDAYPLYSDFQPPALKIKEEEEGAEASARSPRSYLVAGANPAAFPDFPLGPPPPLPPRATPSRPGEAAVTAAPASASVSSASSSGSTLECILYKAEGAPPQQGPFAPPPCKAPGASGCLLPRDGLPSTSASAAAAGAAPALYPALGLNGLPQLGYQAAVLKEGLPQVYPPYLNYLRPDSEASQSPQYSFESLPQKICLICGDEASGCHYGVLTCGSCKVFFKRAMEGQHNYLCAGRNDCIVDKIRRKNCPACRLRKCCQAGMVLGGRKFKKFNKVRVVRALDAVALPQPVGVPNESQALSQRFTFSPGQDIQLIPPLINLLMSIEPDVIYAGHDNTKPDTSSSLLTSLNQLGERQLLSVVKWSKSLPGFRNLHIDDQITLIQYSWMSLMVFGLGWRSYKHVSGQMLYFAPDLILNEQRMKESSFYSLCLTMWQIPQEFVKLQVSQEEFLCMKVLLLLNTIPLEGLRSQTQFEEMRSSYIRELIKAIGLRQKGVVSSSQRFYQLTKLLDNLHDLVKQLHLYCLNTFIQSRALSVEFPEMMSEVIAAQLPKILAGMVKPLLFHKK
# Outline: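 The screen uses PR-UAS-bla HEK 293T cells in charcoal-stripped serum (2%). Compounds are applied for 16 hr at 37C after a 6 hr pre-incubation, and reporter activity is detected with a FRET beta-lactamase substrate after 2 hr at room temperature.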
# [8] = qHTS assay to identify small molecule antagonists of the progesterone receptor (PR) signaling pathway - cell viability counter screen (AID 1346798); further: nearly all actives have a fitted effect of over 50% in size; further: potency means the concentration at half of the fitted maximal effect
# Outline: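 Viability was determined by ATP-based luminescence (CellTiter-Glo) in PR-UAS-bla HEK293T cells cultured in 2% charcoal-stripped serum and incubated 16 hr with compounds under R5020 stimulation.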
# [9] = qHTS assay to identify small molecule antagonists of the TGF-beta/Smad signaling pathway - cell viability counter screen (AID 1346824); further: nearly all actives have a fitted effect of over 50% in size
# Outline: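 SBE-bla HEK 293T cells, incubated overnight, then compound plus 0.25 ng/mL TGF-beta1 (stock added) for 5 hr at 37 C. Viability was read in the same wells by CellTiter-Glo luminescence after 30 min at room temperature.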
# [10] = qHTS assay to identify small molecule agonists of the TGF-beta/Smad signaling pathway - cell viability counter screen (AID 1346829); further: top concentration of the series differs between compounds; nearly all actives have a fitted effect of over 45% in size
# Outline: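 Same-well cytotoxicity: CellTiter-Glo added after the 2 hr room-temperature beta-lactamase substrate step, luminescence measured 30 min later; cells had 5 hr of compound at 37 C.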
# [11] = qHTS assay to identify small molecule agonists of the TGF-beta/Smad signaling pathway (AID 1346859; active means well fitted activation curve with a large enough effect in the signal ratio in the repeat runs, not every such curve was filed as active; the % refers to the signal ratio; further: series mostly up to about 77 µM)
# Outline: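 Dual-wavelength fluorescence (460/530 nm emission) quantified beta-lactamase expression under the Smad binding element in HEK 293T cells following 5 hr compound treatment at 37 C.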
# [12] = qHTS assay to identify small molecule agonists or antagonists of the thyroid stimulating hormone receptor (TSHR) signaling pathway - wild type cell line counter screen (AID 1259384; calls by dose curve)
# Outline: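 Wild-type Hek293 cells, 800/well, 18 h at 37C, then compound with Ro20-1724 for 30 min RT. cAMP by HTRF (cAMP-d2/anti-cAMP cryptate), 1 h RT, fluorescence read. 15 concentrations, triplicates.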
# [13] = target: Thyrotropin receptor (Homo sapiens) (UniProt P16473); assay: qHTS assay to identify small molecule antagonists of the thyroid stimulating hormone receptor (TSHR) signaling pathway (AID 1259385; calls by dose curve; further: nearly all actives have a fitted effect of over 20% in size)
# Sequence of Thyrotropin receptor (Homo sapiens) (P16473 whole entry, looked up): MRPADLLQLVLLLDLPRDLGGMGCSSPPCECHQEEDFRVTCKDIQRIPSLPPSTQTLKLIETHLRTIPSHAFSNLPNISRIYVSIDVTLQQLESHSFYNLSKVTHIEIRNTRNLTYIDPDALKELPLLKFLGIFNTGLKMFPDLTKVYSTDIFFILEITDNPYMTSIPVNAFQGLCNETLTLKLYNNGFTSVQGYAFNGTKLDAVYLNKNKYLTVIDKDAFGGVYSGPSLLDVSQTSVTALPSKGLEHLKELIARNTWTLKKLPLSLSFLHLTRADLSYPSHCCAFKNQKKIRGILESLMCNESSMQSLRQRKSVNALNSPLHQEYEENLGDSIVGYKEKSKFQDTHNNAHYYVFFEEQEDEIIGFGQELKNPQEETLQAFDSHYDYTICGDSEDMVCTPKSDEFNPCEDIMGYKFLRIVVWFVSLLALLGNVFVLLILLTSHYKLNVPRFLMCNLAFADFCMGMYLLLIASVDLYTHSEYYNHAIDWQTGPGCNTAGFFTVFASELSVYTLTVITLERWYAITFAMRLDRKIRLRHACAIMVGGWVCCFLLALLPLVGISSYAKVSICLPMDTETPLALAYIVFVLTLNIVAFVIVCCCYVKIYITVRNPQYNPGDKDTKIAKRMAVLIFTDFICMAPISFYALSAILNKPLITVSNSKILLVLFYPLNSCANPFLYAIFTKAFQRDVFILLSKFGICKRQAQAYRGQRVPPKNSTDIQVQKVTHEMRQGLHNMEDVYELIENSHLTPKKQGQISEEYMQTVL
# Outline: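 TSHR-HEK293 cells (800/well) plated 18 h, then compounds with Ro20-1724 and TSH at 1.5 ng/mL final, 30 min at room temperature. cAMP quantified by HTRF (cAMP-d2/anti-cAMP-cryptate, 1 h); 15 concentrations in triplicate.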
# [14] = target: Progesterone receptor (Homo sapiens) (UniProt P06401); assay: qHTS assay to identify small molecule antagonists of the progesterone receptor (PR) signaling pathway (AID 1346795; active means well fitted inhibition curve with a large enough effect in the signal ratio in the repeat runs, not every such curve was filed as active; the % refers to the signal ratio)
# Outline: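 After 6 hr plating at 37C in 2% stripped-serum medium, PR-UAS-bla HEK293T cells got compounds, then 1 nM R5020. Sixteen hours later, LiveBLAzer substrate was applied for 2 hr at room temperature and fluorescence was recorded.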
# [15] = qHTS assay to identify small molecule agonists of the progesterone receptor (PR) signaling pathway - cell viability counter screen (AID 1346799; calls by dose curve; further: nearly all actives have a fitted effect of over 45% in size)
# Outline: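 Viability was scored by ATP luminescence (CellTiter-Glo, 30 min, room temperature) in the same wells used for the reporter readout, after 16 hr compound exposure of PR-UAS-bla HEK293T cells.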
# [16] = target: Thyrotropin-releasing hormone receptor (Homo sapiens) (UniProt P34981); assay: qHTS assay to identify small molecule antagonists of the thyrotropin-releasing hormone receptor (TRHR) signaling pathway (AID 1346877; active means well fitted inhibition curve with a large enough effect in the repeat runs, not every such curve was filed as active; further: series mostly up to about 51 µM)
# Sequence of Thyrotropin-releasing hormone receptor (Homo sapiens) (P34981 whole entry, looked up): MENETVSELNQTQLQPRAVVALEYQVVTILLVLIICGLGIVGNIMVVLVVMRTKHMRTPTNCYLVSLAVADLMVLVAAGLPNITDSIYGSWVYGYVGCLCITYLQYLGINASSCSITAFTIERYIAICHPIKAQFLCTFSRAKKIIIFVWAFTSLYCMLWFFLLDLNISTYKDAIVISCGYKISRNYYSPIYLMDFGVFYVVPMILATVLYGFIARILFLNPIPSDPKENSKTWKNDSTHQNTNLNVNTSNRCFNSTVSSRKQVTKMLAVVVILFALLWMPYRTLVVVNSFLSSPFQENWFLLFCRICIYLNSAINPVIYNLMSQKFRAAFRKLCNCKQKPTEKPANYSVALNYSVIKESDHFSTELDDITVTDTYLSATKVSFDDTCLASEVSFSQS
# Outline: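 In this cell-based calcium flux format, HEK293 cells expressing TRHR received test compound for 5 min before the agonist TRH (1 nM final). Dye loading lasted 2 h at 37 °C.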
# [17] = target: Estrogen receptor beta (Homo sapiens) (UniProt Q92731); assay: qHTS assay to identify small molecule antagonists of the estrogen receptor beta (ER-beta) signaling pathway (AID 1259378; active means well fitted inhibition curve with a large enough effect in the signal ratio in the repeat runs, not every such curve was filed as active; the % refers to the signal ratio)
# Sequence of Estrogen receptor beta (Homo sapiens) (Q92731 whole entry, looked up): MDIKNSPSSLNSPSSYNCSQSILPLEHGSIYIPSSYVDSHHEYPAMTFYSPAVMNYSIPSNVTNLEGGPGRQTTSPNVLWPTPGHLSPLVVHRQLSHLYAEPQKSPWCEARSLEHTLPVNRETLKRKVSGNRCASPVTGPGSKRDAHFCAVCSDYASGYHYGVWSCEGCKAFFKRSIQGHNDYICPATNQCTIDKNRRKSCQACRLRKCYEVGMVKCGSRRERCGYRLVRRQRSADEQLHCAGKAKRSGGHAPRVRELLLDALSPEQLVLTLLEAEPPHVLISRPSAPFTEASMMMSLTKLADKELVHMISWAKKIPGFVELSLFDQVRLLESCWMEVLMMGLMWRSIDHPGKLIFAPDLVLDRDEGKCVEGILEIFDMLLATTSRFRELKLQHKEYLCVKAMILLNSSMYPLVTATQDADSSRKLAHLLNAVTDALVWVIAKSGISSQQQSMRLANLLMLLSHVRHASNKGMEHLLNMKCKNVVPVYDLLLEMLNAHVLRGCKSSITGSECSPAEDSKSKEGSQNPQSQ
# Outline: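 ER-beta-UAS-bla HEK293T cells in 2% charcoal-stripped FBS medium treated with compound plus 1nM final 17-beta-estradiol for 16 hr at 37C. Beta-lactamase reporter read by FRET substrate fluorescence after 2 hours at room temperature.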
SMILES,Potency [1],Potency [2],Potency [3],Potency [4],Potency [5],Potency [6],Potency [7],Potency [8],Potency [9],Potency [10],outcome [11],outcome [12],Potency [13],Potency [14],Potency [15],Potency [16],Potency [17]
O=NN1CCNCC1,inactive,inactive,inactive,inactive,inactive,inactive,inactive,inactive,inactive,inactive,inactive,–,–,–,–,–,–
Sc1ccccc1Cl,inactive,inactive,inactive,inactive,inactive,inactive,inactive,inactive,inactive,inactive,–,inactive,inactive,inactive,inactive,inactive,–
O=S(=O)(Cl)c1ccccc1,inactive,inactive,inactive,–,–,inactive,–,inactive,inactive,inactive,inactive,inactive,inactive,inactive,inactive,–,–
BrCCCCBr,inactive,inactive,inactive,inactive,inactive,inactive,–,inactive,–,–,–,inactive,inactive,–,–,–,–
O=NN1CCCCCC1,inactive,inactive,inactive,inactive,inactive,inactive,inactive,inactive,inactive,inactive,inactive,inactive,inactive,inactive,inactive,–,–
CC(C)(C)C(O)C(Oc1ccc(Cl)cc1)n1cncn1 (stereo not drawn),inactive,inactive,–,–,–,inactive,–,54.5 µM (active),inactive,inactive,inactive,inactive,inactive,–,–,inactive,–
O=C(CBr)c1ccccc1,inactive,inactive,inactive,inactive,inactive,inactive,inactive,inactive,inactive,–,inactive,inactive,inactive,inactive,inactive,inactive,–
O=S1(=O)OC(c2cc(Br)c(O)c(Br)c2)(c2cc(Br)c(O)c(Br)c2)c2ccccc21,inactive,25 µM (active),31.5 µM (active),–,inactive,–,–,–,inactive,–,inactive,–,–,inactive,–,inactive,–
OCCCBr,inactive,inactive,inactive,inactive,inactive,inactive,–,–,inactive,inactive,inactive,inactive,inactive,–,–,inactive,–
O=C(O)C(F)(F)C(F)(F)C(F)(F)C(F)(F)C(F)(F)C(F)(F)C(F)(F)C(F)(F)C(F)(F)F,inactive,inactive,10.9 µM (active),inactive,inactive,inactive,inactive,inactive,inactive,inactive,inactive,inactive,inactive,inactive,inactive,–,–
CCCCNP(N)(N)=S,inactive,inactive,inactive,inactive,inactive,–,inactive,inactive,inactive,inactive,inactive,inactive,inactive,inactive,inactive,inactive,inactive
